The panel holds about 79,000 compounds, 15% with a hit somewhere; the sample as a whole holds those more often. Active and inactive are the calls of the source. Rule as the data show it: active = growth inhibition above about 70%; inactive = the rest.
How the values were obtained:
[1] = NCI Yeast Anticancer Drug Screen. Data for the rad50 strain (AID 155);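 also: 0% = growth of vehicle-only cultures of the same strain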; conditions: S. cerevisiae rad50 strain growth inhibition; at 50.0 µM; hits give high values
How it was run: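 Yeast carrying a defined DNA repair defect were exposed to test compounds, and growth was compared with vehicle-treated controls to give percent inhibition.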

[2] = NCI Yeast Anticancer Drug Screen. Data for the mec2-1 strain (AID 157); conditions: S. cerevisiae mec2-1 strain, at 50.0 µM, hits give high values
How it was run: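 Test agents were screened against the mec2-1 yeast strain, with defined DNA repair or cell cycle alteration. Growth was scored as inhibition against vehicle-only controls.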

[3] = NCI Yeast Anticancer Drug Screen. Data for the sgs1 mgt1 strain (AID 161);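 also: 0% = growth of cultures given vehicle only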; conditions: S. cerevisiae sgs1 mgt1 strain, at 50.0 µM, hits give high values
How it was run: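 Inhibition of yeast growth, normalised to vehicle-treated controls, is reported for a strain bearing genetic alterations in DNA damage repair.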

[4] = NCI Yeast Anticancer Drug Screen. Data for the cln2 rad14 strain (AID 165);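 also: 0% = growth equal to vehicle treated cultures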; conditions: S. cerevisiae cln2 rad14 strain, at 50.0 µM, hits give high values
How it was run: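 Growth of compound-exposed yeast (cln2 rad14 genotype) measured and expressed as inhibition relative to vehicle.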

[5] = NCI Yeast Anticancer Drug Screen. Data for the bub3 strain (AID 167); conditions: S. cerevisiae bub3 mutant strain, at 50.0 µM, hits give high values
How it was run: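 Compounds were applied to a genetically altered yeast strain carrying a cell-cycle control defect. Growth inhibition was scored against vehicle-treated controls.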

[6] = NCI Yeast Anticancer Drug Screen. Data for the mlh1 rad18 strain (AID 175); conditions: S. cerevisiae mlh1 rad18 strain growth inhibition; at 50.0 µM; hits give high values
How it was run: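 In this whole-cell yeast screen, a strain with altered DNA damage repair is challenged with compound, and its growth is measured against matched vehicle-treated controls.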

Measured: growth inhibition

O=c1[nH]nc(-c2ccccc2)n1/N=C\c1ccccc1
inactive: [1] -33.1% | [2] -10.3% | [3] -15.6% | [4] -26.1% | [5] 6.15% | [6] -26%

O=c1[nH]c(Br)nc2c(Br)c[nH]c12
inactive: [1] -17.1% | [2] -0.15% | [3] -18.4% | [4] -12.8% | [5] -22.2% | [6] -18.9%

C/C(=C\c1ccccc1)c1ccccc1
inactive: [1] -47.8% | [2] 1.9% | [3] -3.75% | [4] -30.4% | [5] 2.1% | [6] 8.45%

CCN(CC)C(=S)SCCCS(=O)(=O)O
inactive: [1] 17.7% | [2] -9.95% | [3] 1.75% | [4] 9.2% | [5] 22.3% | [6] 8.75%

OC1C(O)C2CC1C1C2C2(Cl)CC1(Cl)C(Cl)=C2Cl (stereo unspecified)
inactive: [1] 7.6% | [2] -1.55% | [3] 1.5% | [4] -1.35% | [5] -6.1% | [6] 14.3%

CN(C)C=N[C@@H](C(=O)O)c1ccccc1
inactive: [1] -8.85% | [2] -19.1% | [3] -11.4% | [4] 8.8% | [5] -4.95% | [6] 9.8%

CC(C)N(C(=O)c1ccc([Si](C)(C)C)c(C(=O)N(C(C)C)C(C)C)n1)C(C)C
inactive: [1] 30.6% | [2] 19.8% | [3] 20.9% | [4] 9.4% | [5] 0.1% | [6] 28.5%

O=C(Nc1ccc([N+](=O)[O-])cc1)N(c1ccccc1)c1cc(N2CCOCC2)ccn1
inactive: [1] 40.7% | [2] 16.6% | [3] 9.1% | [4] 13.8% | [5] 5.8% | [6] 34.9%

O=C1OC(/C=C/c2ccccc2)=NC/1=C\C=C\c1ccccc1
inactive: [1] 24.1% | [2] 14.8% | [3] 14.9% | [4] 14.2% | [5] 6.15% | [6] -1.65%

O=C1CCCc2cc3c(cc21)CC1(C3)Cc2cc3c(cc2C1)C(=O)CCC3
inactive: [1] -8.8% | [2] -7.25% | [3] -5.8% | [4] -10.3% | [5] -11.2% | [6] -9%

Brc1cccc(-c2nnc(-c3ccc4ccccc4c3)o2)c1
inactive: [1] -5.85% | [2] -29.5% | [3] 6% | [4] 11.4% | [5] -9% | [6] -2.25%

O=C1c2ccccc2C(=O)N1N1C(=O)c2ccccc2C1=O
inactive: [1] 3.95% | [2] -16.8% | [3] -4.45% | [4] 14% | [5] -4.7% | [6] 17.4%

c1ccc2[nH]c3c(N=NC4=NCCN4)c4ccccc4c-3nc2c1
inactive: [1] -10.5% | [2] -56.2% | [3] 10.1% | [4] -5.85% | [5] -15.3% | [6] 12.8%

O=C(NC(=O)c1ccccc1)OC(c1ccccc1)C1CO1 (stereo unspecified)
inactive: [1] -0.7% | [2] 9.65% | [3] 11.4% | [4] 8.55% | [5] -34.1% | [6] 18.8%

CCOC(=O)NC(NC(=O)OCC)c1ccc(Cl)cc1Cl
inactive: [1] -11.7% | [2] -4.55% | [3] -11.6% | [4] 5.9% | [5] 7.2% | [6] 7.8%

COc1ccc(/C(=C/n2ccnc2)C(=O)c2ccc(OC)c(OC)c2)cc1
inactive: [1] -41.6% | [2] -18.7% | [3] -44.8% | [4] 5.8% | [5] -25.4% | [6] -44.5%

CN1N=C(c2ccncc2)OC1c1ccc(C(F)(F)F)cc1 (stereo unspecified)
inactive: [1] 13.9% | [2] -20.6% | [3] 1.35% | [4] 11.3% | [5] -19.6% | [6] -12.5%

O=C(N/N=C\c1ccccn1)Nc1ccc(N=Nc2ccccc2)cc1
inactive: [1] 6.55% | [2] -9.85% | [3] -1.65% | [4] -3.9% | [5] 5.75% | [6] 4.9%

C=CCN(N=O)C(=O)N(CCC)CCCC(NC(C)=O)C(=O)NCc1ccccc1 (stereo unspecified)
inactive: [1] -3.2% | [2] -27.2% | [3] -14.4% | [4] 22.6% | [5] 2.9% | [6] -14.2%

CC(C)CC(NC(=O)COc1cc(Cl)ccc1Cl)C(=O)O (stereo unspecified)
inactive: [1] -4.3% | [2] 19.2% | [3] 6.3% | [4] -18.6% | [5] -3.25% | [6] -40.4%

CC(C)n1c(=O)nc(-c2ccccc2)c2cc3c(cc21)OCO3
inactive: [1] 27.3% | [2] 18.8% | [3] 51.4% | [4] 7% | [5] 47.9% | [6] 8.65%

O=C(O)C(=Cc1ccc(Br)cc1)C(=O)O
inactive: [1] 41.5% | [2] -25.8% | [3] 13.5% | [4] 20.8% | [5] 23.1% | [6] 31.9%

CC(=O)OC(C)(C)[C@@H]1CC[C@H](C)C2=C(C1)[C@@H](C)CC2
inactive: [1] -13.8% | [2] -30.9% | [3] -23.9% | [4] 2.05% | [5] -16.1% | [6] -16.1%

O=C(O)CCCCCN1C(=O)c2cccc([N+](=O)[O-])c2C1=O
inactive: [1] 17.6% | [2] 10% | [3] 22.5% | [4] 19.2% | [5] 12.3% | [6] 12.7%

O=C(O)C(S)c1ccc2ccccc2c1 (stereo unspecified)
inactive: [1] 28.6% | [2] 19.9% | [3] 20.2% | [4] 18.6% | [5] 12.3% | [6] 13.2%

O=C1OC(C(=O)O)Cc2ccccc21 (stereo unspecified)
inactive: [1] -16.1% | [2] -15.2% | [3] -3.15% | [4] -5.1% | [5] -2.3% | [6] -13.3%

CC(C)(C)C(=O)/C(O)=C\c1ccccc1
inactive: [1] -4.25% | [2] 6.2% | [3] -12.2% | [4] -10.7% | [5] 10.9% | [6] -1.2%

COc1cc2cc(-c3ccccn3)nc(N)c2cc1OC
inactive: [1] 29.2% | [2] 9.35% | [3] 39.5% | [4] 2.55% | [5] -1.5% | [6] 9.95%

CC(C)NC(=O)/C=C/C(=O)O
inactive: [1] -16.1% | [2] -20.4% | [3] -41.2% | [4] -7.4% | [5] -11.2% | [6] -9.1%

NC(CSS(=O)(=O)O)=NCCCCC1CCCCC1
inactive: [1] -6.3% | [2] -2.75% | [3] 7.35% | [4] -6.25% | [5] 0.1% | [6] 16.4%

C[n+]1cccc2c(=O)c3ccccc3oc21
inactive: [1] 0.8% | [2] -14.5% | [3] -6.25% | [4] -17.9% | [5] 4.65% | [6] -20.2%

CCc1nc(-c2ccccc2)nc2c1nc(-c1ccc(C)cc1)n2Nc1ccccc1
inactive: [1] 0.85% | [2] 6.05% | [3] -2.95% | [4] -0.25% | [5] -4.45% | [6] 20.9%

O=C1c2ccccc2C(=O)N1OCCCCON1C(=O)c2ccccc2C1=O
inactive: [1] 10.8% | [2] -0.2% | [3] -19.9% | [4] 15.1% | [5] 1% | [6] -2.4%

CCC(C)NC(=O)c1ccccc1 (stereo unspecified)
inactive: [1] 16.8% | [2] 17.7% | [3] 7.8% | [4] -34.5% | [5] 1.75% | [6] 15.3%

Cn1c2c(c(=O)n(C)c1=O)CCC(=O)N2
inactive: [1] 4.95% | [2] 0.7% | [3] -6.5% | [4] -32.6% | [5] -2.4% | [6] -9.4%

CC/C(=C\c1ccc(Cl)cc1)c1ccncc1
active: [1] 99.2% | [2] 99.5% | [3] 99.1% | [4] 99% | [5] 99.2% | [6] 99.2%

CC(C)Oc1ccc(C(N)=S)c2ccccc12
inactive: [1] -0.55% | [2] 4.75% | [3] -0.85% | [4] -29.1% | [5] -1% | [6] 14.1%

COC(=O)C(C)(C#N)/C(C)=C/C(C)C (stereo unspecified)
inactive: [1] -12.7% | [2] -20.9% | [3] -12.8% | [4] -3.9% | [5] -24.8% | [6] -33%

Cc1ccc2[nH]c(C)c(C(=O)c3cccnc3)c2c1
inactive: [1] -7.55% | [2] 0.85% | [3] 13.2% | [4] -13.3% | [5] -18.6% | [6] -8.4%

CCOc1ccc(N=Cc2cc(Br)ccc2O)cc1
inactive: [1] 2.55% | [2] 0.6% | [3] 1.5% | [4] -0.5% | [5] 1.15% | [6] -13.4%

CCOC(=O)c1ccccc1NC
inactive: [1] -8.65% | [2] -7.4% | [3] -12.1% | [4] -4.9% | [5] -23.4% | [6] -26.1%

— PubChem BioAssay (NCI)
